Inconclusive results are not listed. Calls of active or inactive are those of the source. Unless noted, calls follow the shape of the full dose curve.
Tests used:
[1] = qHTS assay for small molecule antagonists of peroxisome proliferator-activated receptor delta signaling (AID 588535); conditions: HEK293T PPARd-UAS-bla, beta-lactamase FRET ratio, 18 h; 460 nm channel;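 also: cells co-treated with a PPAR-delta agonist as stimulator during compound exposure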
Method in brief: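 Fluorescence from CCF4-loaded GeneBLAzer PPAR-delta-UAS-bla HEK293T cells (2 hrs RT loading) quantified reporter inhibition after an 18 hr, 37 C compound exposure across a titration.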

[2] = target: Peroxisome proliferator-activated receptor gamma (Homo sapiens) (UniProt P37231); experiment: qHTS assay for small molecule antagonists of peroxisome proliferator-activated receptor gamma signaling (AID 588537; active = well fitted inhibition curve with a large enough effect in the signal ratio, with a control signal flat, not every such curve was filed as active; the % refers to the signal ratio;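 also: reporter cells co-stimulated with 50 nM rosiglitazone agonist during compound treatment; % of control where 0% means no effect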)
Method in brief: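 Fluorescence at 460 and 530 nm (405 nm excitation) reported beta-lactamase cleavage of CCF4 after 2 h room-temperature loading. HEK293 reporter cells in 1% charcoal/dextran-treated FBS had received compound and rosiglitazone for 16 h.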

[3] = qHTS assay for small molecule agonists of retinoid X receptor alpha signaling (AID 588544); conditions: HEK293T RXRa-UAS-bla, beta-lactamase reporter, 18 h; 530 nm emission
[4] = target: Thyroid hormone receptor beta (Homo sapiens) (UniProt P10828); experiment: qHTS assay for small molecule antagonists of thyroid hormone receptor beta signaling (AID 588547; active = well fitted inhibition curve with a large enough effect in the signal ratio, with a control signal flat, not every such curve was filed as active; the % refers to the signal ratio;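 also: cells stimulated with 0.4 nM T3 agonist during compound exposure; series mostly up to about 77 µM; % is scaled to controls: 0 for no effect and ±100 for the full control effect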); conditions: TR-UAS-bla HEK293, beta-lactamase ratio, antagonist mode, 18 h
Method in brief: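 TR-UAS-bla GripTite HEK293 cells in 2% charcoal/dextran FBS medium; compounds 0.59 nM to 92 uM with T3 at 0.4nM final, 18 h at 37 C. Beta-lactamase read by CCF4 fluorescence (460/530 nm); Hill fits gave IC50 and efficacy.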

[5] = target: Androgen receptor (Homo sapiens) (UniProt P10275); experiment: qHTS assay for small molecule agonists of androgen receptor signaling (AID 588515; active = well fitted curve in the direction sought with a large enough effect in the signal ratio, with a control signal flat; the % refers to the signal ratio; also: % is scaled to controls: 0 for no effect and ±100 for the full control effect); conditions: AR-UAS-bla HEK293, beta-lactamase ratio, agonist 16 h; stronger effect = higher value
Method in brief: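 Stimulation of an AR-responsive β-lactamase reporter in GripTite HEK293 cells was measured after 16 h compound exposure at 37 °C, via CCF4 fluorescence after 2 h RT. EC50 from Hill fits, normalized to R1881 at 30 nM.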

[6] = target: Androgen receptor (Homo sapiens) (UniProt P10275); experiment: qHTS assay for small molecule antagonists of androgen receptor signaling (AID 588516; active = well fitted curve in the direction sought with a large enough effect in the signal ratio, with a control signal flat, not every such curve was filed as active; the % refers to the signal ratio; also: % is scaled to controls: 0 for no effect and ±100 for the full control effect)
Method in brief: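 Antagonist mode: inhibition of R1881-stimulated (10 nM final) bla reporter in GeneBLAzer AR HEK 293 cells, 16 h at 37C, compounds titrated. IC50 and efficacy from Hill-equation fits of 405/460–530 nm FRET ratios.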

[7] = target: Bile acid receptor (Homo sapiens) (UniProt Q96RI1); experiment: qHTS assay for small molecule antagonists of farnesoid X receptor signaling (AID 588526); also: % is scaled to controls: 0 for no effect and ±100 for the full control effect
Method in brief: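 Antagonist mode: titrated compounds tested against chenodeoxycholic acid stimulation (normalized to 50 uM CDCA and DMSO) in GeneBLAzer HEK293T cells for 16 h. Beta-lactamase read by CCF4 fluorescence; IC50 from Hill fits.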

[8] = target: Bile acid receptor (Homo sapiens) (UniProt Q96RI1); experiment: qHTS assay for small molecule agonists of farnesoid X receptor signaling (AID 588527); conditions: HEK293T FXR-UAS-bla, beta-lactamase ratio, 16 h; activation: stronger effect = higher value;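 also: series mostly up to about 77 µM; 0% = vehicle basal and 100% = reference agonist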
Method in brief: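 Quantitative HTS used FXR-UAS-bla HEK293T cells with 16 h compound incubation at 37 C. EC50 values came from concentration-response curves normalized to chenodeoxycholic acid.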

[9] = target: Glucocorticoid receptor (Homo sapiens) (UniProt P04150); experiment: qHTS assay for small molecule antagonists of glucocorticoid receptor signaling (AID 588533; active = well fitted inhibition curve with a large enough effect in the signal ratio, with a control signal flat, not every such curve was filed as active; the % refers to the signal ratio;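 also: cells stimulated with 2 nM dexamethasone as agonist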; also: potency is read from the fitted curve at half-maximal effect)
Method in brief: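 Antagonist-mode qHTS: compound titrations added to GRE-bla HeLa cells, then dexamethasone 2 nM final; 18 h, 37 C. CCF4 FRET fluorescence normalized to dexamethasone and DMSO; IC50 from Hill fit.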

[10] = qHTS assay for small molecule activators of the human pregnane X receptor (PXR) signaling pathway (AID 720659; call rule not given here; also: 0% is about no effect)
[11] = qHTS assay for small molecule agonists of the antioxidant response element (ARE) signaling pathway (AID 651741; active = well fitted activation curve with a large enough effect in the signal ratio; the % refers to the signal ratio; also: potency is read from the fitted curve at half-maximal effect; as to activation: % of control where 0% means no effect)
Method in brief: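 Stably integrated ARE-beta-lactamase reporter HepG2 cells; 16 h compound incubation, 37 C; LiveBLAzer FRET substrate 2 h at room temperature; fluorescence intensity.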

Glucocorticoid receptor (Homo sapiens), sequence (P04150 whole entry, looked up): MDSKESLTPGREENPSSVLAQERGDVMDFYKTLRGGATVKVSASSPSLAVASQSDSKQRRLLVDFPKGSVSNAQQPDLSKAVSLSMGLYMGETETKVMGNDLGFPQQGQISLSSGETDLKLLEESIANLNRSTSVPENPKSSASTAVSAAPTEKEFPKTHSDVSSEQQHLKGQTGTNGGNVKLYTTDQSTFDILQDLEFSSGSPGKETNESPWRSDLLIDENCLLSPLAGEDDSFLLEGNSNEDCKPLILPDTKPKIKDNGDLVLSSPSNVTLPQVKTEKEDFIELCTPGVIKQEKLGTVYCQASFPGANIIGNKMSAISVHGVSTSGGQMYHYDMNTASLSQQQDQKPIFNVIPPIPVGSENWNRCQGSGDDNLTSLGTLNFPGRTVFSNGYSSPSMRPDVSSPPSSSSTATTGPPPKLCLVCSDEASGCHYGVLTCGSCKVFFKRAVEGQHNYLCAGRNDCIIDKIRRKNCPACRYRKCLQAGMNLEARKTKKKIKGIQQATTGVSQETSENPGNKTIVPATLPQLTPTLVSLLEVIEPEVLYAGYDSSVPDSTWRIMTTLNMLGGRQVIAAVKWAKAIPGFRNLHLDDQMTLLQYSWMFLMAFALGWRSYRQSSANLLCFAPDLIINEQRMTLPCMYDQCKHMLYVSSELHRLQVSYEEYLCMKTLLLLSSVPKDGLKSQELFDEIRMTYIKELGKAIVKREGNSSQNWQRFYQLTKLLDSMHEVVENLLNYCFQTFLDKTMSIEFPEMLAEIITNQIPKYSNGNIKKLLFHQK
Thyroid hormone receptor beta (Homo sapiens), sequence (P10828 whole entry, looked up): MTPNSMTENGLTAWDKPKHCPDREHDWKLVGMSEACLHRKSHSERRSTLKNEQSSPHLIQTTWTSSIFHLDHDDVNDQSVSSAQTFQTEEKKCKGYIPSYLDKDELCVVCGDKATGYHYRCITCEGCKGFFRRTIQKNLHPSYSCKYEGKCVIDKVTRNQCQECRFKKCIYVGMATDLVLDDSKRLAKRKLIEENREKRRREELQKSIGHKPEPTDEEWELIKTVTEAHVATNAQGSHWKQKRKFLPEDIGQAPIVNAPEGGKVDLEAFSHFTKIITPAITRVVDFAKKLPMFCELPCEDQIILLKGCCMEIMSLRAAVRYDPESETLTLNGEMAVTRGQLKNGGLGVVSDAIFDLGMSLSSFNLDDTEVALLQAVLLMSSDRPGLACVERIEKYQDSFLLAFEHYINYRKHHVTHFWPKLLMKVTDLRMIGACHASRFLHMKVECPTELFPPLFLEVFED
Bile acid receptor (Homo sapiens), sequence (Q96RI1 whole entry, looked up): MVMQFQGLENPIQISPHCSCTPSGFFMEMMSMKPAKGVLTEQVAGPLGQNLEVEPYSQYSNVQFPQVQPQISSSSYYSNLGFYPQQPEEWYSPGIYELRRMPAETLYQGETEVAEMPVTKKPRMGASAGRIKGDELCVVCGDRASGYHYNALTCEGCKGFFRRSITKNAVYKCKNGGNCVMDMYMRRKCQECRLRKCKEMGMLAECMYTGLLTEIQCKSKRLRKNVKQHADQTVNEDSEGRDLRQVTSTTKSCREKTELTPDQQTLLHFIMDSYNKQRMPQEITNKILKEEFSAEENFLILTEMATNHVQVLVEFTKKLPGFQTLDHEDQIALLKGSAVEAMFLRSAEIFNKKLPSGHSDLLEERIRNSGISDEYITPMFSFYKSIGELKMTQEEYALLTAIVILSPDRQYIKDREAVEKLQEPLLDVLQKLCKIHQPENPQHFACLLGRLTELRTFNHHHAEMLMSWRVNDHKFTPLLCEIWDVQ
Peroxisome proliferator-activated receptor gamma (Homo sapiens), sequence (P37231 whole entry, looked up): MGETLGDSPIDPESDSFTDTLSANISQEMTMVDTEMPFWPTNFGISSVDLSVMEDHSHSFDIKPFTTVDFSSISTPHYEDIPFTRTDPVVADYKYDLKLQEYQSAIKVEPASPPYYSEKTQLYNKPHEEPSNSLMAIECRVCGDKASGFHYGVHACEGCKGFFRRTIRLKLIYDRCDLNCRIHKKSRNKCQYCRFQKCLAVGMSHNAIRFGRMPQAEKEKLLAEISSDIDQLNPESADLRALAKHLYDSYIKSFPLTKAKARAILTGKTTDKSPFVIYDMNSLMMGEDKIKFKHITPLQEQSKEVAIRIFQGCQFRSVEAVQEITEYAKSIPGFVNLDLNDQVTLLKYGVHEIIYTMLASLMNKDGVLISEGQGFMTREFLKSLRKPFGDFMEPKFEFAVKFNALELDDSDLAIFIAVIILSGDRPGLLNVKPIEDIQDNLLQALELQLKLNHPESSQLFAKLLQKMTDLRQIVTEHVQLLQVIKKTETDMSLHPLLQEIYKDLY
Androgen receptor (Homo sapiens), sequence (P10275 whole entry, looked up): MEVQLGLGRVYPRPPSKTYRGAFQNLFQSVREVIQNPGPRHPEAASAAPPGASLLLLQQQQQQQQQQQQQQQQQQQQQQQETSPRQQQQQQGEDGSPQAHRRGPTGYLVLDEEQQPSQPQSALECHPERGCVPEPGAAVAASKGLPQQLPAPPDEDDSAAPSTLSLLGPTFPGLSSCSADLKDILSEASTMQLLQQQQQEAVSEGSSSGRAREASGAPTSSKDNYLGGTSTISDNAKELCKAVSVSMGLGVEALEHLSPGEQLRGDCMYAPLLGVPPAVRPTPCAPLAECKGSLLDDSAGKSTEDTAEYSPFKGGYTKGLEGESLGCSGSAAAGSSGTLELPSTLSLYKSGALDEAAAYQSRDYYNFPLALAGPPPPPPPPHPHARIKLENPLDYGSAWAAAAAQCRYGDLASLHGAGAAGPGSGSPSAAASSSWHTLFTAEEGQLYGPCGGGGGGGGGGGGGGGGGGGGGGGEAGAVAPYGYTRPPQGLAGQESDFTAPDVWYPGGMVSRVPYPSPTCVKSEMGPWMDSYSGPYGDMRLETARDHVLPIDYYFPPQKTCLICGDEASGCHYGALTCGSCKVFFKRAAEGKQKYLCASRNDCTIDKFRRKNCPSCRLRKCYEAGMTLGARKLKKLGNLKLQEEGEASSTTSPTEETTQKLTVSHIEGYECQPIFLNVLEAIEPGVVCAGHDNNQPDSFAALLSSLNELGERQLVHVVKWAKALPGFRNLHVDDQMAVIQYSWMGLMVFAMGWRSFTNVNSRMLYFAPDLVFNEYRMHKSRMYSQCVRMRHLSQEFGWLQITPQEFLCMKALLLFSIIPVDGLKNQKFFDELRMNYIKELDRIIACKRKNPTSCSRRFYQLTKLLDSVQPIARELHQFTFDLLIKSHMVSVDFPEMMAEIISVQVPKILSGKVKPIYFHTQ

Compound | max response [1] [%] | Potency [2] | max response [3] [%] | activity change % (negative = inhibition) [4] | activation [5] | Potency [6] | Potency [7] | activation [8] | Potency [9] | outcome [10] | Potency [11]
C=CCOC(=O)C(C)(C)OC(=O)c1cc(-n2c(=O)cc(C(F)(F)F)n(C)c2=O)ccc1Cl | 15.1 | inactive | -7.31 | -9.78% (inactive) |  |  |  |  |  |  | 
N#CCNC(=O)c1cnccc1C(F)(F)F | -20.3 |  | -4.19 | 15.2% (inactive) | 4.4% (inactive) | inactive | inactive | -0.0822% (inactive) | inactive | inactive | 
O=C(NC(=O)c1c(F)cccc1F)Nc1cc(Cl)c(OC(F)(F)C(F)C(F)(F)F)c(Cl)c1F (stereo unspecified) | 39.8 | inactive | 23 | 12.6% (inactive) | -3.76% (inactive) | inactive | inactive | 3.38% (inactive) |  |  | 30.6 µM (active)
ClCc1ccccc1Cl |  | inactive |  | -5.68% (inactive) | 1.96% (inactive) | inactive | inactive | -0.339% (inactive) |  | inactive | 
CCC[CH2][Sn]([CH2]CCC)([CH2]CCC)[CH2]CCC | 0.148 | inactive |  |  |  |  | inactive | 3.44% (inactive) | inactive | inactive | inactive
Cc1nc(N(C)C)nc(OC(=O)N(C)C)c1C | 13.1 |  | 0.351 | -14.4% (inactive) |  |  | inactive | 2.16% (inactive) | inactive | inactive | inactive
O=[N+]([O-])c1ccc2ccc3cccc4ccc1c2c34 |  | inactive | 19.4 | -20.5% (inactive) | -12% (inactive) |  |  | -3.28% (inactive) |  | inactive | 4.33 µM (active)
CCNS(=O)(=O)C(F)(F)C(F)(F)C(F)(F)C(F)(F)C(F)(F)C(F)(F)C(F)(F)C(F)(F)F | -20.7 | inactive | -3.73 |  | 7.01% (inactive) |  | inactive |  |  | inactive | 
CCS(=O)(=O)c1cccnc1S(=O)(=O)NC(=O)Nc1nc(OC)cc(OC)n1 | -45 |  |  |  |  |  | inactive | 0.0623% (inactive) |  |  | 10.9 µM (active)
O=C1C=CC(=O)c2ccccc21 | -18.7 | inactive | 12.1 |  | 0.338% (inactive) |  | inactive | -2.25% (inactive) | inactive | inactive | 54.5 µM (active)
COP(=O)(OC)Oc1nc(Cl)c(Cl)cc1Cl |  |  | 28.3 | -14.5% (inactive) |  | inactive | inactive | -2.92% (inactive) |  | inactive | 
COC(C)(C)CCC[C@H](C)C/C=C/C(C)=C/C(=O)OC(C)C |  |  | 10.5 | -10.3% (inactive) | -8.45% (inactive) |  |  |  |  |  | 68.6 µM (active)
C=CC(=O)OCC(CC)(COC(=O)C=C)COC(=O)C=C |  |  |  |  | -16.7% (inactive) |  |  |  | 44.7 µM (active) |  | 34.4 µM (active)
O=C(O)c1c(Cl)ccc2cc(Cl)cnc12 | 71.4 | inactive | -15.1 |  |  |  | inactive | 0.431% (inactive) | inactive | inactive | inactive
C[C@H]1[C@H](c2ccc(Cl)cc2)SC(=O)N1C(=O)NC1CCCCC1 |  |  |  |  | -15.6% (inactive) |  |  |  | inactive |  | 
CC1(C)[C@H](C(=O)O[C@H](C#N)c2cccc(Oc3ccccc3)c2)[C@@H]1C=C(Br)Br | 6.87 |  | -14.7 |  | -5.24% (inactive) | inactive |  |  |  |  | 
Cc1ccccc1CO[C@@H]1C[C@@]2(C(C)C)CC[C@]1(C)O2 | 49.2 | inactive | 4.66 |  | -0.477% (inactive) | inactive |  |  |  |  | inactive
N#Cc1cc(I)c(O)c(I)c1 | 43.3 |  |  |  | 6.03% (inactive) | inactive |  |  |  | inactive | 30.6 µM (active)
O=CNC(N1CCN(C(NC=O)C(Cl)(Cl)Cl)CC1)C(Cl)(Cl)Cl (stereo unspecified) | 26.2 | inactive | -14.2 |  | 14.6% (inactive) |  |  |  |  |  | 
CCCOCC(=Nc1ccc(Cl)cc1C(F)(F)F)n1ccnc1 | 18.7 |  | -2.58 |  |  |  | inactive | -0.0346% (inactive) | inactive |  | 19.3 µM (active)
CC(C)=C[C@@H]1[C@@H](C(=O)OCN2C(=O)C3=C(CCCC3)C2=O)C1(C)C |  |  |  | 7.01% (inactive) | 0.858% (inactive) |  |  |  |  |  | 
FC(F)C(F)(F)OCC(Cn1cncn1)c1ccc(Cl)cc1Cl (stereo unspecified) |  |  | 14 | -17.9% (inactive) |  |  | inactive | 1.13% (inactive) | inactive |  | 
CCCCCCCCCCCCC1=C(OC(C)=O)C(=O)c2ccccc2C1=O |  |  |  |  | -4.72% (inactive) |  |  | -0.713% (inactive) |  | inactive | 
Brc1ccc(Br)cc1 | -47.9 | inactive | 0.756 |  |  |  | inactive | -2.5% (inactive) |  | inactive | 
CC(Oc1cccc(Cl)c1)C(=O)O (stereo unspecified) | 47.7 | inactive | -3.83 | 10.2% (inactive) |  |  | inactive | 0.618% (inactive) | inactive | inactive | inactive
N#Cc1cc(Br)c(O)c(Br)c1 |  |  | -9.28 | 6.22% (inactive) |  |  | inactive | 1.36% (inactive) | inactive | inactive | 61.1 µM (active)
c1ccc2c(c1)[nH]c1ccccc12 |  |  |  |  | 0.372% (inactive) |  |  |  |  |  | 
